C diff HTS: C. difficile growth inhibition; Clostridium difficile clinical isolate growth, OD600, 24 h; stronger effect = lower value; growth activity, negative = inhibition, % at 16 µg/mL (by protocol); hit rate 0.25% among 86,000;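 active means mean growth activity at or below -80% and every replicate also at or below -80%; inconclusive means mean at or below -80% but some replicate above -80%; inactive means mean growth activity above -80%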;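 further: 0% = DMSO wells and -100% = levofloxacin 16 µg/mL wells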
Pf Dd2 growth: blocks growth of Plasmodium falciparum Dd2 parasites | hit rate 2.3% among 94,000 | P. falciparum Dd2 growth, SYBR Green, 72 h; stronger effect = lower value | activity change, % at 10 µM | AID 1159554; in the data active means activity change below about -80%; inconclusive means no clear call, values can overlap the other calls
Active calls of the source: *; ? = inconclusive; / = no result given; ! = not active in a repeat. In the library only some 2.4% were active in any assay of this set; here they are far more common.

SMILES	C diff HTS	Pf Dd2 growth
Cc1cc(C(=O)Nc2cccc3c2O[C@H](CN(C)Cc2ccc(C(=O)O)cc2)[C@H](C)CN([C@@H](C)CO)C3=O)n(C)n1	0	10
COc1cccc(S(=O)(=O)N(C)C[C@@H]2Oc3cc(C#CCC(C)C)ccc3S(=O)(=O)N([C@@H](C)CO)C[C@@H]2C)c1	28	-72
COc1ccc(S(=O)(=O)N(C)C[C@@H]2Oc3cc(C#CC4CCCCC4)ccc3S(=O)(=O)N([C@H](C)CO)C[C@H]2C)cc1	/	-86*
C/C=C/c1ccc([C@H]2[C@@H](CO)N(CC3CC3)C23CN(C(=O)COC)C3)cc1	-3	-5
C[C@@H]1CCCCO[C@H](CN(C)S(=O)(=O)c2ccc(Cl)cc2)[C@H](C)CN([C@@H](C)CO)C(=O)c2cc(NC(=O)c3ccccc3)ccc2O1	6	-74
CCC(=O)N1[C@H](CO)[C@H](c2ccc(C#CC3CCCC3)cc2)[C@@H]1CNC(C)C	34	-54
O=C(Nc1cccc(F)c1)N1CC(=O)N2[C@H](C1)[C@@H](c1ccc(C#CC3CC3)cc1)[C@@H]2CO	-5	-82*
C[C@@H]1CCCCO[C@@H](CN(C)C(=O)Nc2cccc3ccccc23)[C@@H](C)CN([C@H](C)CO)C(=O)c2cc(NC(=O)C3CCCCC3)ccc2O1	16	-75
Cc1ccc(S(=O)(=O)Nc2cccc3c2O[C@H](CN(C)Cc2ccc(C(=O)Nc4ccccc4N)cc2)[C@@H](C)CN([C@@H](C)CO)C3=O)cc1	3	-74
C[C@H]1CCCCO[C@H](CN(C)Cc2ccc(C(=O)O)cc2)[C@@H](C)CN([C@@H](C)CO)C(=O)c2cc(NC(=O)Nc3ccc(C(F)(F)F)cc3)ccc2O1	0	29
COc1cccc(S(=O)(=O)N(C)C[C@H]2Oc3ncc(-c4cccc(C(=O)N(C)C)c4)cc3C(=O)N([C@H](C)CO)C[C@@H]2C)c1	-7	-84*
Cc1noc(C)c1NC(=O)Nc1ccc2c(c1)C(=O)N(C)[C@@H]1CC[C@@H](CC(=O)NCc3ccc(Cl)cc3)O[C@H]1CO2	-5	/
COc1ccc(NC(=O)N(C)C[C@@H]2Oc3ccc(NS(=O)(=O)c4ccc(OC)cc4)cc3CC(=O)N([C@@H](C)CO)C[C@H]2C)cc1	-6	26
COc1ccc2c3c([nH]c2c1)[C@H](CO)N(C(=O)CN(C)C)CC31CN(Cc2ccncc2)C1	4	-32
C[C@H](CO)N1C[C@H](C)[C@H](CN(C)Cc2ccc(C(F)(F)F)cc2)OCCCC[C@H](C)Oc2ccc(NC(=O)Nc3ccccc3)cc2C1=O	3	35
Cc1noc(C)c1S(=O)(=O)N(C)C[C@@H]1OCCCC[C@H](C)Oc2ccc(NC(=O)Nc3ccc(C(F)(F)F)cc3)cc2C(=O)N([C@H](C)CO)C[C@H]1C	31	-50
O=C(NCCCN1CCOCC1)[C@@H]1N[C@@H]2c3ccc(C4=CCCC4)c(=O)n3C[C@@H]2[C@H]1CO	-1	15
C[C@@H]1CCCCO[C@@H](CN(C)C(=O)Nc2ccc(F)cc2)[C@@H](C)CN([C@H](C)CO)C(=O)c2cc(NC(=O)c3ccccc3)ccc2O1	0	-19
COc1ccc2c3c(n(C)c2c1)[C@@H](CO)N(Cc1ccccc1OC)CC31CCN(CC2CC2)CC1	13	-91*
C[C@@H]1CN([C@@H](C)CO)C(=O)c2cc(NS(=O)(=O)c3cn(C)cn3)ccc2O[C@@H]1CN(C)Cc1ccc(Cl)c(Cl)c1	-5	12
C[C@@H]1CN([C@@H](C)CO)C(=O)Cc2cc(NS(=O)(=O)c3ccc(F)cc3)ccc2O[C@H]1CN(C)C(=O)NC1CCCCC1	-4	-12
CCCNC(=O)N1[C@H](CO)[C@@H](c2ccc(-c3cccc(OC)c3)cc2)[C@@H]1C#N	-2	-21
CCC(=O)N1CC2(CN(C(=O)Nc3ccc(F)cc3)C2)c2c([nH]c3cc(OC)ccc23)[C@H]1CO	6	-52
C[C@H](CO)N1C[C@H](C)[C@H](CN(C)S(=O)(=O)c2ccc(Cl)cc2)OCCCC[C@H](C)Oc2ccc(NC(=O)Nc3ccc4c(c3)OCO4)cc2C1=O	3	-69
OC[C@@H]1Nc2ccc(-c3cccc(F)c3)cc2[C@@H]2[C@H]1CCN2Cc1ccc(F)cc1	1	-81*
SMILES	C diff HTS	Pf Dd2 growth
CN(C)CC(=O)N1C[C@@H]2N[C@H](C1)C2c1ccc(/C=C/c2ccccc2)cc1 (some centres not stated)	9	-91*!
COc1cccc(C#Cc2ccc([C@@H]3[C@@H](CO)N4C(=O)CN(C(=O)c5ccccc5)C[C@@H]34)cc2)c1	-5	-91*
COc1ccc2c3c(n(C)c2c1)[C@H](CO)N(C(=O)Nc1ccc(F)cc1)CC31CCN(Cc2cccnc2)CC1	3	-90*
C[C@@H]1CN([C@H](C)CO)C(=O)c2cc(NC(=O)Nc3ccccc3)ccc2O[C@@H](C)CCCCO[C@H]1CN(C)C(=O)C1CCCCC1	-6	-79
COc1ccccc1S(=O)(=O)N(C)C[C@@H]1OCc2ccccc2-c2c(n(C)c3ccccc23)C(=O)N([C@@H](C)CO)C[C@@H]1C	1	-93*
CCC(=O)N1C[C@H](C)[C@@H](OC)CN(C)C(=O)c2cc(NC(=O)COC)ccc2OC[C@@H]1C	/	34
CCCC#Cc1cnc2c(c1)C(=O)N([C@@H](C)CO)C[C@@H](C)[C@H](CN(C)C(=O)Nc1ccccc1OC)O2	1	-75
CN(C)C(=O)C[C@@H]1C=C[C@@H](NC(=O)Nc2cccc(F)c2)[C@H](CO)O1	-3	-3
CCCN(C)C[C@@H]1Oc2cc(C#Cc3cccnc3)ccc2S(=O)(=O)N([C@@H](C)CO)C[C@H]1C	-9	-89*
COc1ccc2c3c(n(C)c2c1)[C@@H](CO)N(C(=O)Nc1ccc(F)cc1)CC31CCN(Cc2cccnc2)CC1	-8	-89*
CCC(=O)N1CC2(CN(C(=O)Nc3ccccc3F)C2)c2c([nH]c3cc(OC)ccc23)[C@@H]1CO	-3	-47
O=C(C[C@@H]1CC[C@H]2[C@@H](COC[C@H](O)CN2C(=O)Nc2ccc(Cl)cc2)O1)NCCc1ccncc1	9	8
C[C@H]1CCCCO[C@@H](CN(C)C(=O)C2CCCCC2)[C@@H](C)CN([C@@H](C)CO)C(=O)c2cc(NC(=O)c3ccncc3)ccc2O1	-3	-81*
CC(C)(C)[S@](=O)N1Cc2cc(C(=O)N3CCCCC3)nc(-c3cccc(-c4cccc(C#N)c4)c3)c2[C@@H]1CCO	/	-3
C[C@H]1CN([C@@H](C)CO)C(=O)c2cccc(NS(=O)(=O)c3ccc(F)cc3)c2O[C@@H]1CN(C)Cc1ccc(C(=O)O)cc1	/	24
C[C@@H]1CN([C@H](C)CO)C(=O)c2c(c3ccccc3n2C)-c2ccccc2CO[C@H]1CN(C)S(=O)(=O)c1ccsc1	-2	-86*
CCCC#Cc1cnc2c(c1)C(=O)N([C@H](C)CO)C[C@H](C)[C@@H](CN(C)C(=O)Nc1cc(F)ccc1F)O2	-18	-63
CC(C)NC(=O)N1[C@@H](CO)[C@@H](c2ccccc2)C12CN(Cc1ccc(F)cc1)C2	4	-84*
C[C@@H]1CCCCO[C@@H](CN(C)CC2CC2)[C@H](C)CN([C@@H](C)CO)C(=O)c2cc(NC(=O)Nc3ccc(F)cc3)ccc2O1	6	-23

Screening results (PubChem BioAssay)
